The supplement of paper PMC8728848
The full list was thinned out, with the strongest signals kept by preference.

Assays:
Experiment in all cases: glycan array binding signal (z-score within array); higher = stronger binding
Settings in all cases: glycan notation: IUPAC condensed, linker removed
[1] = target: Fuc(a1-2)Gal(b1-3)[Fuc(a1-4)]GlcNAc(b1-2)Man(a1-3)[Fuc(a1-2)Gal(b1-3)[Fuc(a1-4)]GlcNAc(b1-2)Man(a1-6)]Man(b1-4)GlcNAc(b1-4)GlcNAc
How it was run: (§1)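 Negative Z-scores can be read as non-binding. The Z-score is calculated within each array and then averaged across arrays of one protein sequence at different concentrations or buffers and across linkers. Arrays, 3228 in all, were curated from the Consortium for Functional Glycomics database and kept only where the protein sequence was available.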

[2] = target: Fuc(a1-2)Gal(b1-3)[Fuc(a1-4)]GlcNAc(b1-3)[Gal(b1-4)GlcNAc(b1-6)]Gal(b1-4)Glc
How it was run: as §1

[3] = target: Fuc(a1-2)Gal(b1-4)GlcNAc(b1-3)Gal(b1-4)GlcNAc(b1-3)Gal(b1-4)GlcNAc
How it was run: as §1

[4] = target: Fuc(a1-2)[Gal(a1-3)]Gal(b1-4)GlcNAc(b1-2)Man(a1-3)[Fuc(a1-2)[Gal(a1-3)]Gal(b1-4)GlcNAc(b1-2)Man(a1-6)]Man(b1-4)GlcNAc(b1-4)[Fuc(a1-6)]GlcNAc
How it was run: as §1

[5] = target: Fuc(a1-2)[Gal(a1-3)]Gal(b1-4)[Fuc(a1-3)]GlcNAc
How it was run: as §1

[6] = target: Fuc(a1-3)[Gal(b1-4)]Glc6S
How it was run: as §1

[7] = target: Fuc(a1-3)[Gal(b1-4)]GlcNAc(b1-4)Gal(b1-4)[Fuc(a1-3)]GlcNAc(b1-4)Gal(b1-4)[Fuc(a1-3)]GlcNAc
How it was run: as §1

Fuc(a1-4)GlcNAc = target: Fuc(a1-4)GlcNAc
How it was run: as §1

[8] = target: Gal(a1-4)Gal(b1-3)GlcNAc(b1-2)Man(a1-3)[Gal(a1-4)Gal(b1-3)GlcNAc(b1-2)Man(a1-6)]Man(b1-4)GlcNAc(b1-4)GlcNAc
How it was run: as §1

Gal(a1-4)Gal(b1-4)Glc = target: Gal(a1-4)Gal(b1-4)Glc
How it was run: as §1

Gal(b1-3)Gal(b1-4)GlcNAc = target: Gal(b1-3)Gal(b1-4)GlcNAc
How it was run: as §1

[9] = target: Gal(b1-4)GlcNAc(b1-2)[Gal(b1-4)GlcNAc(b1-6)]Man(a1-6)[Gal(b1-4)GlcNAc(b1-2)Man(a1-3)]Man(b1-4)GlcNAc(b1-4)GlcNAc
How it was run: as §1

[10] = target: Gal(b1-4)GlcNAc(b1-3)[Gal(b1-4)GlcNAc(b1-6)]Gal(b1-4)GlcNAc
How it was run: as §1

[11] = target: Gal(b1-4)GlcNAc(b1-3)[Gal(b1-4)GlcNAc(b1-6)]GalNAc
How it was run: as §1

Gal6S(b1-4)Glc6S = target: Gal6S(b1-4)Glc6S
How it was run: as §1

[12] = target: GalNAc(a1-3)Fuc(a1-2)Gal(b1-4)GlcNAc(b1-3)[GalNAc(a1-3)Fuc(a1-2)Gal(b1-4)GlcNAc(b1-6)]GalNAc
How it was run: as §1

[13] = target: GalNAc(b1-3)Gal(a1-6)Gal(b1-4)Glc
How it was run: as §1

GalNAc(b1-3)GalNAc = target: GalNAc(b1-3)GalNAc
How it was run: as §1

[14] = target: Glc(a1-6)Glc(a1-6)Glc(a1-6)Glc
How it was run: as §1

GlcA(b1-3)Gal = target: GlcA(b1-3)Gal
How it was run: as §1

[15] = target: GlcNAc(b1-3)Gal(b1-3)GalNAc
How it was run: as §1

GlcNAc(b1-3)GalNAc = target: GlcNAc(b1-3)GalNAc
How it was run: as §1

[16] = target: GlcNAc(b1-3)[GlcNAc(b1-6)]GalNAc
How it was run: as §1

GlcNAc(b1-4)GlcNAc = target: GlcNAc(b1-4)GlcNAc
How it was run: as §1

GlcNAc3Prop(b1-4)GlcNAc = target: GlcNAc3Prop(b1-4)GlcNAc
How it was run: as §1

[17] = target: Man(a1-2)Man(a1-3)[Man(a1-2)Man(a1-6)]Man(a1-6)[Man(a1-2)Man(a1-2)Man(a1-3)]Man(b1-4)GlcNAc(b1-4)GlcNAc
How it was run: as §1

[18] = target: Neu5Ac(a2-3)Gal(b1-3)GalNAc(b1-4)[Neu5Ac(a2-3)]Gal(b1-4)Glc
How it was run: as §1

[19] = target: Neu5Ac(a2-3)Gal(b1-3)GlcNAc
How it was run: as §1

[20] = target: Neu5Ac(a2-3)Gal(b1-3)GlcNAc6S
How it was run: as §1

[21] = target: Neu5Ac(a2-3)Gal(b1-3)[Neu5Ac(a2-6)]GalNAc
How it was run: as §1

[22] = target: Neu5Ac(a2-3)Gal(b1-4)GlcNAc(b1-6)[Gal(b1-3)]GalNAc
How it was run: as §1

[23] = target: Neu5Ac(a2-3)Gal(b1-4)[Fuc(a1-3)]GlcNAc(b1-3)GalNAc
How it was run: as §1

[24] = target: Neu5Ac(a2-3)Gal(b1-4)[Fuc(a1-3)]GlcNAc(b1-6)[Gal(b1-3)]GalNAc
How it was run: as §1

[25] = target: Neu5Ac(a2-6)Gal(b1-4)GlcNAc(b1-2)Man(a1-6)[GlcNAc(b1-2)Man(a1-3)]Man(b1-4)GlcNAc(b1-4)GlcNAc
How it was run: as §1

[26] = target: Neu5Ac(a2-6)GlcNAc(b1-4)GlcNAc(b1-4)GlcNAc
How it was run: as §1

[27] = target: Neu5Ac(a2-8)Neu5Ac(a2-3)Gal(b1-4)Glc
How it was run: as §1

[28] = target: Neu5Ac(a2-8)Neu5Ac(a2-3)[Gal(b1-3)GalNAc(b1-4)]Gal(b1-4)Glc
How it was run: as §1

B1: SefD (Salmonella enterica), Q9L6K6 (protein)
chain: GAYIIRGQNNSAHKLRIRIGGEDWQPDNSGIGMVSHSDFTNEFNIYYFGNGDIPVDTYLISIYATEIEL
- glycan array binding signal (z-score) [1]: -0.362
- glycan array binding signal (z-score) [2]: 5.83
- glycan array binding signal (z-score) [3]: -0.043
- glycan array binding signal (z-score) [4]: -0.413
- glycan array binding signal (z-score) [5]: -0.401
- glycan array binding signal (z-score) [6]: -0.328
- glycan array binding signal (z-score) [7]: -0.46
- glycan array binding signal (z-score) (Fuc(a1-4)GlcNAc): 2.37
- glycan array binding signal (z-score) [8]: -0.091
- glycan array binding signal (z-score) (Gal(a1-4)Gal(b1-4)Glc): -0.442
- glycan array binding signal (z-score) (Gal(b1-3)Gal(b1-4)GlcNAc): 2.24
- glycan array binding signal (z-score) [9]: 0.127
- glycan array binding signal (z-score) [10]: -0.614
- glycan array binding signal (z-score) [11]: -0.441
- glycan array binding signal (z-score) (Gal6S(b1-4)Glc6S): -0.435
- glycan array binding signal (z-score) [12]: 5.38
- glycan array binding signal (z-score) [13]: -0.631
- glycan array binding signal (z-score) (GalNAc(b1-3)GalNAc): -0.05
- glycan array binding signal (z-score) [14]: -0.319
- glycan array binding signal (z-score) (GlcA(b1-3)Gal): -0.456
- glycan array binding signal (z-score) [15]: -0.29
- glycan array binding signal (z-score) (GlcNAc(b1-3)GalNAc): -0.427
- glycan array binding signal (z-score) [16]: -0.43
- glycan array binding signal (z-score) (GlcNAc(b1-4)GlcNAc): 0.15
- glycan array binding signal (z-score) (GlcNAc3Prop(b1-4)GlcNAc): 6.32
- glycan array binding signal (z-score) [17]: -0.324
- glycan array binding signal (z-score) [18]: -0.395
- glycan array binding signal (z-score) [19]: -0.336
- glycan array binding signal (z-score) [20]: -0.237
- glycan array binding signal (z-score) [21]: 2.7
- glycan array binding signal (z-score) [22]: 3.13
- glycan array binding signal (z-score) [23]: 11.3
- glycan array binding signal (z-score) [24]: -0.092
- glycan array binding signal (z-score) [25]: -0.228
- glycan array binding signal (z-score) [26]: -0.293
- glycan array binding signal (z-score) [27]: 0.431
- glycan array binding signal (z-score) [28]: 0.969
